Assay results taken from PubChem BioAssay (NCATS).
Inconclusive results are not listed. Active and inactive are the calls of the source. Calls come from the whole dose curve; as a rule, active = well fitted cell-killing curve with a large enough effect; inconclusive = small, poorly fitted or top-dose-only effect, or effect the other way; inactive = no such curve, though single readings can be large or run the other way. Starred links: 1 amine or outer side, 2 acyl side, 3 side chain; linkers in the order of their positions; H or OH if unused. Positions of bridges follow the written chain, without caps; N, C: chain ends. Non-standard residues stand in square brackets, D forms with d. Residues, ends and D or L forms follow the SMILES beside them. Chains are numbered I, II in the order given. *: point of attachment. Actinocin(9to1) = Cc1c2oc3c(C)ccc(C(=O)[*:1])c3nc-2c(C(=O)[*:2])c(N)c1=O; NMeV = CN[CH](C(=O)O)C(C)C; Nva = CCC[C@H](N)C(=O)O; Cbz = O=C(OCc1ccccc1)*; Sar = CNCC(=O)O

Experiment: Quantitative High-Throughput drug screen in 47 multiple myeloma cell lines against the NCATS MIPE library collection: OCIMY7_PLB cell viability assay (AID 1918987); note: nearly all actives have a fitted effect of over 65% in size
Details: OCI-MY7 myeloma viability, CellTiter-Glo ATP, 48 h; viability (% of DMSO): at 45.8 µM (top of the series)
Text: PI: Beverly A. Mock Ph.D.
Laboratory of Cancer Biology and Genetics,
Center for Cancer Research, National Cancer Institute,
National Institute of Health, Bethesda, Maryland
Drug resistance and disease progression are common in multiple myeloma (MM) patients, underscoring the need for new therapeutic combinations. […] We hypothesized that effective combinations would reduce MYC expression and enhance p16 activity. […] These preclinical data identify potentially useful drug combinations for evaluation in drug-resistant MM and reveal potential mechanisms of combined drug sensitivity.
Described herein is the primary MIPE qHTS used to cherrypick compounds. Validated compounds were then further tested for potential synergistic activiy.
[1] Peat TJ, Gaikwad SM, Dubois W, Gyabaah-Kessie N, Zhang S, Gorjifard S, Phyo Z, Andres M, Hughitt VK, Simpson RM, Miller MA, Girvin AT, Taylor A, Williams D, D'Antonio N, Zhang Y, Rajagopalan A, Flietner E, Wilson K, Zhang X, Shinn P, Klumpp-Thomas C, McKnight C, Itkin Z, Chen L, Kazandijian D, Zhang J, Michalowski AM, Simmons JK, Keats J, Thomas CJ, Mock BA. Drug combinations identified by high-throughput screening promote cell cycle transition and upregulate Smad pathways in myeloma. Cancer Lett. 2023 Aug 1;568:216284. doi: 10.1016/j.canlet.2023.216284. Epub 2023 Jun 24. PMID: 37356470; PMCID: PMC10408729.
SEQUENCE No. (e.g., 1, 2, 3, etc.); […] (e.g., Cells, Incubation, Reagent, etc.); VALUE and DESCRIPTION.
1; Cells; 5 uL; white, solid bottom 1536-well Greiner assay plate.
2; Compounds; 23 nL; Kalypsis pin tool (Wako USA) equipped with a 1536-well pin head to transfer to the assay plates.
3; Incubation; 48 hours; 37C incubation.
4; Reagent;5uL; CellTiter Glo (Promega).
5; Detector; 425V; Luminescence; Viewlux PerkinElmer.
NOTES (numbers refer to Sequence numbers above)
1. The cell-based screening methods employed in this study were like those previously published. Briefly, the corresponding myeloma cell lines were screened in 1,536-well plates with 500 cells, 5-uL per well for inhibition of cell viability (assessed by measuring ATP levels with CellTiterGlo).
2. NCATS MIPE 4.0 library of approved and investigational drugs were added using the Kalypsis pin tool. Wells treated with DMSO only for 100% viability and media only for 0% viability were used as controls.
3. The assay plates were covered and incubated for 48 hours in a 37C, 5% CO2 incubator with controlled humidity.
4. After 48 hours, CellTilter-GloTM luminescent substrate mix (Promega) reagent was added to the assay plate and plates we incubated for 5 min at room temperature.
5. Signal was measured as median relative luminescence units on a ViewLux (PerkinElmer) multiplate reader.
[1] Heske CM, Davis MI, Baumgart JT, Wilson K, Gormally MV, Chen L, Zhang X, Ceribelli M, Duveau DY, Guha R, Ferrer M, Arnaldez FI, Ji J, Tran HL, Zhang Y, Mendoza A, Helman LJ, Thomas CJ. Matrix Screen Identifies Synergistic Combination of PARP Inhibitors and Nicotinamide Phosphoribosyltransferase (NAMPT) Inhibitors in Ewing Sarcoma. Clin Cancer Res. 2017 Dec 1;23(23):7301-7311. doi: 10.1158/1078-0432.CCR-17-1121. Epub 2017 Sep 12. PMID: 28899971; PMCID: PMC6636827.
Potency is the fitted concentration of half-maximal effect.

Structure (SMILES)	Potency
Cc1c2oc3c(C)ccc(C(=O)NC4C(=O)NC(C(C)C)C(=O)N5CCCC5C(=O)N(C)CC(=O)N(C)C(C(C)C)C(=O)OC4C)c3nc-2c(C(=O)NC2C(=O)NC(C(C)C)C(=O)N3CCCC3C(=O)N(C)CC(=O)N(C)C(C(C)C)C(=O)OC2C)c(N)c1=O (stereo not given) (I: TVP[Sar][NMeV] / II: TVP[Sar][NMeV]; ester I:1-I:C, II:1-II:C; linker I:N-II:N via Actinocin(9to1); configuration not given here)	inactive
CC(C)C[C@H](NC(=O)CNC(=O)c1cc(Cl)ccc1Cl)B1OC(=O)CC(CC(=O)O)(C(=O)O)O1 (stereo not given in full)	29.6 nM (active)
CCCCCCCCc1ccc(CCC(N)(CO)CO)cc1	11800 nM (active)
CO[C@@H]1[C@@H](O)[C@H](O)[C@@H](n2c3c(Cl)cccc3c3c4c(c5c6cccc(Cl)c6[nH]c5c32)C(=O)NC4=O)O[C@@H]1CO	148 nM (active)
O=C1c2c(O)cccc2[C@@H]([C@@H]2O[C@H](CO)[C@@H](O)[C@H](O)[C@H]2O)c2cc(CO)cc(O)c21	inactive
CC(=O)N1CCN(c2ccc(OCc3nn(C)c(C)c3-c3cccc4c(CCCOc5cccc6ccccc56)c(C(=O)O)n(Cc5cccnc5)c34)cc2)CC1	1 nM (active)
C=CC(=O)N1CCc2ccc(-n3c(=O)ccc4cnc5ccc(-c6cnn(C)c6)cc5c43)cc21	833 nM (active)
COc1cc2c(Nc3ccc(Cl)c(Cl)c3F)ncnc2cc1OCC1C[C@@H]2CN(C)C[C@H]2C1	209 nM (active)
Cc1ccc2nc(NCCN)c3ncc(C)n3c2c1	6620 nM (active)
c1ccc2c(Oc3nc(Nc4ccc(N5CCOCC5)cc4)c4ncn(C5CCCCC5)c4n3)cccc2c1	14800 nM (active)
CN1CCCN(C(=O)c2cccc(-c3ccc(C=C4C(=O)Nc5ccc(Cl)cc54)o3)c2)CC1	10500 nM (active)
C[C@H]1[C@@H](OC(=O)CCC(=O)O)O[C@@H]2O[C@@]3(C)CC[C@@H]4[C@H](C)CC[C@@H]1[C@@]24OO3	833 nM (active)
CCC[C@H]1C[C@H](C(=O)N[C@@H]([C@@H]2O[C@@H](SC)[C@@H](O)[C@@H](O)[C@@H]2O)[C@H](C)Cl)N(C)C1	inactive
CC(=O)[C@]1(O)Cc2c(O)c3c(c(O)c2[C@@H](O[C@H]2C[C@H](N)[C@@H](O)[C@H](C)O2)C1)C(=O)c1ccccc1C3=O	166 nM (active)
C=CC[C@@H]1C=C(C)C[C@H](C)C[C@H](OC)[C@H]2O[C@@](O)(C(=O)C(=O)N3CCCC[C@H]3C(=O)O[C@H](C(C)=C[C@@H]3CC[C@H](O)[C@H](OC)C3)[C@@H](C)[C@@H](O)CC1=O)[C@@H](C)C[C@@H]2OC	2090 nM (active)
Cc1cnc(Nc2ccc(CN3CCOCC3)cc2)nc1Nc1cccc(S(=O)(=O)NC(C)(C)C)c1	526 nM (active)
Cc1cncc2cccc(S(=O)(=O)N3CCCN(C(=O)CN)C[C@@H]3C)c12	11800 nM (active)
Cn1cc(C2=C(c3c4n(c5ccccc35)CCC(CN)C4)C(=O)NC2=O)c2ccccc21 (stereo not given)	7430 nM (active)
C=CCNC1=C2C[C@@H](C)C[C@H](OC)[C@@H](O)[C@@H](C)C=C(C)[C@H](OC(N)=O)[C@@H](OC)C=CC=C(C)C(=O)NC(=CC1=O)C2=O	833 nM (active)
CC(=O)ON=C1C(c2c(O)[nH]c3cc(Br)ccc23)=Nc2ccccc21	1480 nM (active)

Structure (SMILES)	Potency
C[C@H]1COc2c(N3CCN(C)CC3)c(F)cc3c(=O)c(C(=O)O)cn1c23	inactive
CN1[C@H]2CC(OC(=O)[C@@H](CO)c3ccccc3)C[C@H]1[C@H]1O[C@H]12 (stereo not given in full)	inactive
CC(C)(O)[C@H]1CC[C@@](C)([C@H]2[C@@H](O)C[C@@]3(C)[C@@H]4C[C@H](O[C@@H]5O[C@H](CO)[C@@H](O)[C@H](O)[C@@H]5O)[C@H]5C(C)(C)[C@@H](O[C@@H]6OC[C@@H](O)[C@H](O)[C@@H]6O)CC[C@@]56C[C@@]46CC[C@]23C)O1	inactive
CCOC(=O)N1CCN([N+]([O-])=NOc2ccc([N+](=O)[O-])cc2C#N)CC1	590 nM (active)
CC(=O)O[C@H]1C[C@@H]2CC[C@H]3[C@H]4C[C@H]([N+]5(C)CCCCC5)[C@@H](OC(C)=O)[C@@]4(C)CC[C@@H]3[C@@]2(C)C[C@H]1N1CCCCC1	inactive
CCN(CC)CCNC(=O)c1c(C)[nH]c(C=C2C(=O)Nc3ccc(F)cc32)c1C	171 nM (active)
CN(C)c1ccc2cc(C(=O)N[C@@H](CCCN=C(N)CCl)C(=O)NCc3ccccc3)ccc2c1	13200 nM (active)
CCN1CCN(C(=O)N[C@H](C(=O)N[C@@H]2C(=O)N3C(C(=O)O)=C(CSc4nnnn4C)CS[C@@H]23)c2ccc(O)cc2)C(=O)C1=O	inactive
CCCCOc1ccc(C(=O)Nc2ccc(F)cc2F)cc1	105 nM (active)
CC(C)(C)c1nc2c3cc[nH]c(=O)c3c3cc(F)ccc3c2[nH]1	332 nM (active)
C#C[C@]1(O)CC[C@@H]2[C@@H]3CCC4=CC(=O)CC[C@@H]4[C@H]3CC[C@@]21CC	inactive
COc1cccc2c1C(=O)c1c(O)c3c(c(O)c1C2=O)C[C@@](O)(C(=O)CO)C[C@@H]3O[C@H]1C[C@H](N)[C@@H](O)[C@H](C)O1	2090 nM (active)
COc1cccc2c1C(=O)c1c(O)c3c(c(O)c1C2=O)C[C@@](O)(C(C)=O)C[C@H]3O[C@H]1C[C@H](N)[C@H](O)[C@H](C)O1	418 nM (active)
CCC[C@@H](C=O)NC(=O)[C@H](CC(C)C)NC(=O)[C@H](CC(C)C)NC(=O)OCc1ccccc1 (Cbz-Leu-Leu-[Nva]-aldehyde)	372 nM (active)
COc1ccc(CCC(=O)c2c(O)cc(O[C@@H]3O[C@H](CO)[C@@H](O)[C@H](O)[C@@H]3O[C@@H]3O[C@@H](C)[C@H](O)[C@@H](O)[C@@H]3O)cc2O)cc1O	10500 nM (active)
N#CNC(=NCCCCCCOc1ccc(Cl)cc1)Nc1ccncc1	inactive
NC(=O)Nc1sc(-c2ccc(F)cc2)cc1C(N)=O	662 nM (active)
COc1ccc(C=Cc2cc(OC)c(OC)c(OC)c2)cc1NC(=O)[C@H](N)CO	1 nM (active)
CCOC(=O)[C@@H](N)Cc1ccc(-c2cc(O[C@H](c3ccc(Cl)cc3-n3ccc(C)n3)C(F)(F)F)nc(N)n2)cc1	11800 nM (active)
CC(C)N1[N]C(=C2C=c3cc(O)ccc3=N2)c2c(N)ncnc21	743 nM (active)
